From PubChem BioAssay (NCATS)
Several values for one entry are separate records, joined by “and”; a condition that tells them apart may be missing. Equal entries are not always repeated. Records with an inconclusive call do not appear. Where a call stands in place of a potency, no number is given. Activity calls are given as the source filed them. Calls come from the whole dose curve; as a rule, active = well fitted cell-killing curve with a large enough effect; inconclusive = small, poorly fitted or top-dose-only effect; inactive = no such curve, though single readings can be large or run the other way.

Assay: qHTS of pediatric cancer cell lines to identify multiple opportunities for drug repurposing: Primary screen for OHS-50 cells (AID 1347103); note: nearly all actives have a fitted effect of over 40% in size
Conditions: OHS-50 osteosarcoma viability, CellTiter-Glo luminescence, 48 h; series mostly up to 57.3 µM
From the text: Drug repurposing or repositioning has been offered as a strategy for drug development in oncology programs. This approach has special potential for childhood cancers and other rare or orphan diseases, where the expected return on new drug development has been a disincentive to pharmaceuticals.
In this project we exploit the poly-pharmacology of drugs to discover new indications via phenotypic screening of a panel of 19 well-characterized cell lines derived from solid tumors seen in children and adolescents. The goal is to identify approved drugs with previously unrecognized anticancer properties that has the potential to reveal new mechanisms and biological processes involved in carcinogenesis or drug resistance. We employed a titration-based paradigm (quantitative high-throughput screening or qHTS), where all compounds were tested at multiple concentrations for their effect on cell viability. Concentration-response curves (CRCs) were derived directly from the primary screen, and both potency and efficacy values were used to identify compounds with robust bioactivity profiles. We screened the NIH Chemical Genomics Center (NCGC) Pharmaceutical Collection (NPC) and Mechanism Interrogation Plate (MIPE) small molecule collections of approved and investigational compounds against these cell lines; and measured metabolically active cells after 48 hours of compound treatment as a proxy for cell viability.
Assay Submitter: Nathalia J. Martinez, National Center for Advancing Translational Sciences, National Institutes of Health, Rockville, MD, USA; email: natalia.martinez@nih.gov
[1] Shen, M et al. Quantitative high-throughput phenotypic screening of pediatric cancer cell lines identifies multiple opportunities for drug repurposing. Oncotarget 2017 Dec 19;9(4):4758-4772. PMID 29435139.
The cells were obtained from University of North Carolina (UNC), Pediatric Preclinical Testing Program (PPT), and Coriell Institute (CI).
qHTS cell viability assay:
Cells were assayed in growth media at a density of 500-1,000 cells/well. Five microliters of cells were dispensed into 1,536-well, white, solid-bottom, TC-treated plates (Greiner Bio One) using a multidrop dispenser and incubated at 37 degrees C, 5% CO2, under a humidified atmosphere for 5 hours. Twenty-three nanoliters of compounds and controls (neutral control DMSO or positive control bortezomib at final concentration of 2.3 µM) were subsequently transferred by Kalypsys pintool. For primary screens, the MIPE collection was tested at 11-point dilutions (final concentrations range from 0.78 nM to 46 µM) and the NPC collection at 8-point dilutions (final concentrations range from 0.59 nM to 46 µM). Compounds tested in follow-up screens were assayed at 11-point dilutions. Cells were incubated for 48 hours, followed by addition of 3 µL of CellTiter-Glo (Promega). After a 15 min incubation at room temperature, samples were analyzed for luminescence intensity using a ViewLux High-throughput CCD imager equipped with clear filters.
Potency is the fitted concentration of half-maximal effect.

Row | Compound | Potency
1 | CCn1cc(C(=O)O)c(=O)c2cc(F)c(N3CCNC(C)C3)c(F)c21 (stereo not given) | inactive
2 | CCn1c(-c2nonc2N)nc2cnc(Oc3cccc(NC(=O)c4ccc(OCCN5CCOCC5)cc4)c3)cc21 | 15.3 µM (active)
3 | CCN(CC)CCCC(C)Nc1ccnc2cc(Cl)ccc12 (stereo not given) | 8.63 µM (active)
4 | Oc1ccc(C2CNCCc3c2cc(O)c(O)c3Cl)cc1 (stereo not given) | inactive
5 | Clc1ccc(Nc2nnc(Cc3ccncc3)c3ccccc23)cc1 | 19.5 µM (active)
6 | N=c1nc(N2CCCCC2)cc(N)n1O | inactive
7 | O=NN(CCCl)C(=O)NCCCl | inactive
8 | Fc1ccc(Cl)cc1-c1nc(Nc2ccncc2)c2nccnc2n1 | inactive
9 | COc1ccccc1[C@H](c1cccc2ccccc12)[C@@](C)(C#N)C(=O)N1CCC(c2cccc(C(F)(F)F)c2)CC1 | 1.09 µM (active)
10 | Cc1ccc(N(CC2=NCCN2)c2cccc(O)c2)cc1 | 27.3 µM (active) and 30.9 µM (active)
11 | C[C@]12CC[C@H](O)CC1=CC[C@@H]1[C@H]2CC[C@]2(C)C(c3cccnc3)=CC[C@H]12 | inactive
12 | Nc1nc2[nH]cc(CCc3ccc(C(=O)N[C@@H](CCC(=O)O)C(=O)O)cc3)c2c(=O)[nH]1 | inactive
13 | CC1(C)SCCN(S(=O)(=O)c2ccc(OCC#CCO)cc2)[C@@H]1C(=O)NO | inactive
14 | O=c1[nH]cnc2[nH]ncc12 | 21.7 µM (active)
15 | CC(=O)NC(C)c1ccc(Oc2ccc(OC(C)C)cc2)cc1 (stereo not given) | 21.7 µM (active)
16 | CC(C)(Sc1ccc(CCN(CCCCC2CCCCC2)C(=O)NC2CCCCC2)cc1)C(=O)O | inactive
17 | COc1ccc(CC2=NN3C([C@@H](CCc4ccccc4)[C@@H](C)O)=NC(C)C3C(=O)N2)cc1OC (stereo not given in full) | inactive
18 | CC(C[N+](C)(C)C)OC(N)=O (stereo not given) | inactive
19 | CC(C)(N)C(=O)N[C@H](COCc1ccccc1)C(=O)N1CCC2(CC1)CN(S(C)(=O)=O)c1ccccc12 | 27.3 µM (active)
20 | O=C1CCC(N2C(=O)c3ccccc3C2=O)C(=O)N1 (stereo not given) | inactive

Row | Compound | Potency
21 | Nc1nc2c(ncn2COCCO)c(=O)[nH]1 | inactive
22 | CCc1ccc(CCOc2ccc(CC3SC(=O)NC3=O)cc2)nc1 (stereo not given) | inactive
23 | CCCc1nc2c(C)cc(-c3nc4ccccc4n3C)cc2n1Cc1ccc(-c2ccccc2C(=O)O)cc1 | inactive
24 | COc1ccc2c3n(c(=NC(=O)c4cccnc4)nc2c1OC)CCN3 | 0.968 µM (active)
25 | COc1ccc(-c2ccc3c(N4CCOCC4)nc(N4C[C@@H](C)O[C@@H](C)C4)nc3n2)cc1CO | 0.217 µM (active)
26 | CCCS(=O)(=O)Nc1ccc(F)c(C(=O)c2c[nH]c3ncc(-c4ccc(Cl)cc4)cc23)c1F | 6.85 µM (active)
27 | COc1cc2c(cc1OC)CN(CCc1ccc(NC(=O)c3cccc4c(=O)c5cccc(OC)c5[nH]c34)cc1)CC2 | inactive
28 | C[C@]12CCC(=O)C=C1CC[C@@H]1[C@@H]2[C@@H](O)C[C@@]2(C)[C@H]1CC[C@]2(O)C(=O)CO | inactive
29 | CCc1cncnc1N1CCN(Cc2nc3ccc(C(F)(F)F)cc3[nH]2)CC1 | 15.3 µM (active)
30 | OC(CN1CCC(Cc2ccc(F)cc2)CC1)c1ccc(Cl)cc1 (stereo not given) | inactive
31 | Cc1cccc(-c2[nH]c(C(C)(C)C)nc2-c2ccc3nccnc3c2)n1 | 6.11 µM (active)
32 | CO[C@@H]1[C@H](N(C)C(=O)c2ccccc2)C[C@H]2O[C@]1(C)n1c3ccccc3c3c4c(c5c6ccccc6n2c5c31)C(=O)NC4 | 2.17 µM (active)
33 | NCCCC(N)(C(=O)O)C(F)F (stereo not given) | inactive
34 | CCOc1cc(N2CCC(O)CC2)ccc1Nc1ncc2c(n1)N(C)c1ccccc1C(=O)N2C | 0.0432 µM (active)
35 | O=C(Nc1cccnc1)N1CCC(Cc2cccc(Oc3ccc(C(F)(F)F)cn3)c2)CC1 | 10.9 µM (active)
36 | NNCCc1ccccc1 | inactive
37 | O=C(Nc1nc2ccccc2n1CCN1CCOCC1)c1cccc([N+](=O)[O-])c1 | 9.68 µM (active)
38 | NC(=O)c1ccc(-c2nc(-c3ccc4c(c3)OCO4)c(-c3ccccn3)[nH]2)cc1 | inactive
39 | OCCC#Cc1nc(-c2ccc(F)cc2)c(-c2ccncc2)n1CCCc1ccccc1 | 27.3 µM (active)
40 | NCCc1ccc(O)c(O)c1 | inactive
